Measurements from paper PMC7862700, “An all-to-all approach to the identification of sequence-specific readers for epigenetic DNA modifications on cytosine”.

Key:
Assay in all cases: DAPPL (digital affinity profiling via proximity ligation, sequencing); 10 mM Tris-HCl pH 7.5, 50 mM NaCl, 1 mM DTT, 4% glycerol, room temperature, 30 min; GST-TFs on glutathione beads, 16-mer random dsDNA library, 0.1% formaldehyde crosslink after washing; high values mean tight binding
FLI1 = target: T1, FLI1 (Homo sapiens, UniProt Q01543 1-452); details: protein: recombinant; tags: N-terminal GST; dsDNA, one strand shown
T1 sequence: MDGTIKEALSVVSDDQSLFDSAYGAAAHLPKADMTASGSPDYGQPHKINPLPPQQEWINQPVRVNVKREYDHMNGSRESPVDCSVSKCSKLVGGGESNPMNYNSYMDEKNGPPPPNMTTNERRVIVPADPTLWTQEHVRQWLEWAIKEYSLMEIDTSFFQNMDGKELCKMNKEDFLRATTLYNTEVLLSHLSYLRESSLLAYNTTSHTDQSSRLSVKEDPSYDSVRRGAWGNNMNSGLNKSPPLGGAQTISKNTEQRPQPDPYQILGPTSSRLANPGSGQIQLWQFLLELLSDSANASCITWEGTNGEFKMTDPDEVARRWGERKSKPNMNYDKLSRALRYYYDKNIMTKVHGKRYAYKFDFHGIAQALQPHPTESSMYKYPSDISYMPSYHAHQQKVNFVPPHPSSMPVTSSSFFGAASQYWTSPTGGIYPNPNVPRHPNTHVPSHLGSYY
In short: (§1)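 A tag-only sample was pooled with DNA-barcoded human transcription factors that had been expressed in yeast as GST fusions and captured on glutathione beads. The pools were incubated for 30 min at room temperature with 200 nmole of a random double-stranded 16-mer DNA library in Tris/NaCl/DTT/glycerol buffer, then washed, crosslinked with 0.1% formaldehyde, proximity-ligated (BsaI/T4 ligase, 1 h, 37 °C), PCR-amplified and sequenced on an Illumina NextSeq500. Binding signal is each hexamer's read frequency for a factor divided by its frequency for the tag-only sample.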

ELK1 = target: T2, ELK1 (Homo sapiens, UniProt P19419 1-428); details: protein: recombinant; tags: N-terminal GST; dsDNA, one strand shown
T2 sequence: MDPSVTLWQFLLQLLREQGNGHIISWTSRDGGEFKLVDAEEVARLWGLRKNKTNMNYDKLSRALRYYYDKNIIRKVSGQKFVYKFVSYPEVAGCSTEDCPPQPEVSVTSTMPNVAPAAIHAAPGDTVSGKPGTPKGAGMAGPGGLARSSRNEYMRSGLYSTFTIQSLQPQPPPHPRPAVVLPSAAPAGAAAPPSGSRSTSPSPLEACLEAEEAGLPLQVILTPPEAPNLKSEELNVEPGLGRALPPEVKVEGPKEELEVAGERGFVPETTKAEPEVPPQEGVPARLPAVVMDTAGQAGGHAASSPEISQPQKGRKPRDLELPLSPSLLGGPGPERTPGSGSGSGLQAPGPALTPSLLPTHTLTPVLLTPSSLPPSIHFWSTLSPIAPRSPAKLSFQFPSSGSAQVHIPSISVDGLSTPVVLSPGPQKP
In short: as §1

GABPA = target: T3, GABPA (Homo sapiens, UniProt Q06546 1-454); details: protein: recombinant; tags: N-terminal GST; dsDNA, one strand shown
T3 sequence: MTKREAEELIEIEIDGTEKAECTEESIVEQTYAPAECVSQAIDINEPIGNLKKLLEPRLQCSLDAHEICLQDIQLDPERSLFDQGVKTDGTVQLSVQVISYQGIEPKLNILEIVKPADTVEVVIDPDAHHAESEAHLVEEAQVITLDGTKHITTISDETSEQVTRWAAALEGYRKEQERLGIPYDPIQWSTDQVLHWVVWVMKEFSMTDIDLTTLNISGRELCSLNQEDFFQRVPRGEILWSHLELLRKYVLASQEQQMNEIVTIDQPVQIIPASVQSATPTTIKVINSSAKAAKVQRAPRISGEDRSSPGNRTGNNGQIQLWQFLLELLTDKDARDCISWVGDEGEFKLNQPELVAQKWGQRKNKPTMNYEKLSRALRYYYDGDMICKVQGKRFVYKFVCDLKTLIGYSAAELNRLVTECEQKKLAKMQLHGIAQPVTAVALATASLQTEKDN
In short: as §1

ERG = target: T4, ERG (Homo sapiens, UniProt P11308 1-479); details: protein: recombinant; tags: N-terminal GST; dsDNA, one strand shown
T4 sequence: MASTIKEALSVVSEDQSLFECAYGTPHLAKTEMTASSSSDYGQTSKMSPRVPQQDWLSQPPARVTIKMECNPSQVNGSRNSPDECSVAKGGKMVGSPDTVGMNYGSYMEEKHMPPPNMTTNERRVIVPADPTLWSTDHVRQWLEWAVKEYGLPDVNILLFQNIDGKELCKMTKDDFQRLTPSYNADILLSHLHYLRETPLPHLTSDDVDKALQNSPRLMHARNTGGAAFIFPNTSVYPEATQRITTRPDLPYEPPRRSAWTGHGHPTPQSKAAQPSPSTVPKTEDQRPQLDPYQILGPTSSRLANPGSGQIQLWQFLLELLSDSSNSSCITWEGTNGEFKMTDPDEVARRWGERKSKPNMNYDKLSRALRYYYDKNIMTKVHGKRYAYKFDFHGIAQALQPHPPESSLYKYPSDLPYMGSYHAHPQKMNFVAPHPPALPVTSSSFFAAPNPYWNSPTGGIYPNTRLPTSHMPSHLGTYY
In short: as §1

ELF1 = ELF1 (Homo sapiens, UniProt P32519 1-619); details: protein: recombinant; tags: N-terminal GST; dsDNA, one strand shown
Chain of ELF1 (P32519 whole entry): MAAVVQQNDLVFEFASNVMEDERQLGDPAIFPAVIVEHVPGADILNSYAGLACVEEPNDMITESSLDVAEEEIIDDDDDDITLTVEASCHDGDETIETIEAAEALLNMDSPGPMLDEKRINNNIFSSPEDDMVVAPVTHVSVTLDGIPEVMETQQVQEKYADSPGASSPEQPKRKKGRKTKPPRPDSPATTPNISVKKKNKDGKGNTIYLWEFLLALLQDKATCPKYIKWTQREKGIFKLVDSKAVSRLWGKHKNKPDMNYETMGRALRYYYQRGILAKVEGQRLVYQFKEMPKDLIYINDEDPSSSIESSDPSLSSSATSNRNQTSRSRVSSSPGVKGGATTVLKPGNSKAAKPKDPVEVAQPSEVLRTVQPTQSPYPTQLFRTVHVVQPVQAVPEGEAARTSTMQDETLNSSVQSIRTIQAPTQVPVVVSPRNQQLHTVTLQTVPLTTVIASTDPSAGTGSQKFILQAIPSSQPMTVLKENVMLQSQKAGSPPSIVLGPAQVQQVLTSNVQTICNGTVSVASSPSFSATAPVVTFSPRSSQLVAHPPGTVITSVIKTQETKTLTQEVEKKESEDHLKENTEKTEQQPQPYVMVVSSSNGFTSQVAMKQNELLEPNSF
In short: as §1

EHF = target: T5, EHF (Homo sapiens, UniProt Q9NZC4 1-300); details: protein: recombinant; tags: N-terminal GST; dsDNA, one strand shown
T5 sequence: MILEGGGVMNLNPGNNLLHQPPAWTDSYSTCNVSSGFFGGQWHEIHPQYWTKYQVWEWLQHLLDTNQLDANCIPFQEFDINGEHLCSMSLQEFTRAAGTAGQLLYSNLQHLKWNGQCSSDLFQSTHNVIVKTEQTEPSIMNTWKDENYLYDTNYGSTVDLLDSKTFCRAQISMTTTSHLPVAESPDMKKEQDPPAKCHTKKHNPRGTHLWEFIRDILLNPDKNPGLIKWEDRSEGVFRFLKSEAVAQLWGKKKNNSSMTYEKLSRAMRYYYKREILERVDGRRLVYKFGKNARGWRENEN
In short: as §1

SPI1 = SPI1 (Homo sapiens, UniProt P17947 1-270); details: protein: recombinant; tags: N-terminal GST; dsDNA, one strand shown
In short: as §1

SPIB = SPIB (Homo sapiens, UniProt Q01892 1-262); details: protein: recombinant; tags: N-terminal GST; dsDNA, one strand shown
Chain of SPIB (Q01892 whole entry): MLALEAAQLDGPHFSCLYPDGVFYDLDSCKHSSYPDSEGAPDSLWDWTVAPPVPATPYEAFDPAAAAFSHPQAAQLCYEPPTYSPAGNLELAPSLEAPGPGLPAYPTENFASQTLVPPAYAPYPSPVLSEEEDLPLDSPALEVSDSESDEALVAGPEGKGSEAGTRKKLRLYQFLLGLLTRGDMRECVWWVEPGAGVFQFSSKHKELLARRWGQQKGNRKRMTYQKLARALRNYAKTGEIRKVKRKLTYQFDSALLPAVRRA
In short: as §1

ELK3 = target: T6, ELK3 (Homo sapiens, UniProt P41970 1-407); details: protein: recombinant; tags: N-terminal GST; dsDNA, one strand shown
T6 sequence: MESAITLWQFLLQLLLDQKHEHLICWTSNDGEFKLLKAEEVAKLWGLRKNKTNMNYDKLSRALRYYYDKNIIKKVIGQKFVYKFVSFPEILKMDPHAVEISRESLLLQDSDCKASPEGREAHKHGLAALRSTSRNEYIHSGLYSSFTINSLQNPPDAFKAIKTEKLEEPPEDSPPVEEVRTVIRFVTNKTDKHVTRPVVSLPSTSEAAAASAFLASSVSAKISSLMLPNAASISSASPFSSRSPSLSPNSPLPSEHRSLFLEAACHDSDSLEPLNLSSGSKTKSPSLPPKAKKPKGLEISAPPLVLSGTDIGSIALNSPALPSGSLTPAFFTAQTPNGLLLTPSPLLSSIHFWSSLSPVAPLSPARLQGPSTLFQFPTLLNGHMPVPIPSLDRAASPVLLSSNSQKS
In short: as §1

FEV = target: T7, FEV (Homo sapiens, UniProt Q99581 1-238); details: protein: recombinant; tags: N-terminal GST; dsDNA, one strand shown
T7 sequence: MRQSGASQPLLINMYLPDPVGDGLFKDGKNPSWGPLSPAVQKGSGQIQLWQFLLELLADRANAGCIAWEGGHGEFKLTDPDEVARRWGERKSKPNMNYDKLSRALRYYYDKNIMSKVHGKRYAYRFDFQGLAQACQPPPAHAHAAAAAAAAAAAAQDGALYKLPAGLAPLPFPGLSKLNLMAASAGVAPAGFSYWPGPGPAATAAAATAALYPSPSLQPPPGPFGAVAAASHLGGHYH
In short: as §1

ETV5 = ETV5 (Homo sapiens, UniProt P41161 1-510); details: protein: recombinant; tags: N-terminal GST; dsDNA, one strand shown
Chain of ETV5 (P41161 whole entry): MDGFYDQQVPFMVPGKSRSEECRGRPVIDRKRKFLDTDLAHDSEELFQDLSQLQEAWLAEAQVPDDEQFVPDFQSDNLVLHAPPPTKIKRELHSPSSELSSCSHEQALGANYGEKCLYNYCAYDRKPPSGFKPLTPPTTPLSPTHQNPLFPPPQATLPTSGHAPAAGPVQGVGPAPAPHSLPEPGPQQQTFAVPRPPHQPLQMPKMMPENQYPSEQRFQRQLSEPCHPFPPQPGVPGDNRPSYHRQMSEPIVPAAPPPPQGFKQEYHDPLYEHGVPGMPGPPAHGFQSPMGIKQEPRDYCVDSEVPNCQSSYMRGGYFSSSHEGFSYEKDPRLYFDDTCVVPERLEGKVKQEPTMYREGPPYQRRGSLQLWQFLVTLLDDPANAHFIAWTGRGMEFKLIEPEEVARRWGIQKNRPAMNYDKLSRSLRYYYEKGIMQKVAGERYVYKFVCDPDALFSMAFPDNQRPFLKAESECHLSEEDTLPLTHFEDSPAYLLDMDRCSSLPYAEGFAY
In short: as §1

HSF1 = HSF1 (Homo sapiens, UniProt Q00613 1-529); details: protein: recombinant; tags: N-terminal GST; chain copies: 3; dsDNA, one strand shown
Chain of HSF1 (Q00613 whole entry): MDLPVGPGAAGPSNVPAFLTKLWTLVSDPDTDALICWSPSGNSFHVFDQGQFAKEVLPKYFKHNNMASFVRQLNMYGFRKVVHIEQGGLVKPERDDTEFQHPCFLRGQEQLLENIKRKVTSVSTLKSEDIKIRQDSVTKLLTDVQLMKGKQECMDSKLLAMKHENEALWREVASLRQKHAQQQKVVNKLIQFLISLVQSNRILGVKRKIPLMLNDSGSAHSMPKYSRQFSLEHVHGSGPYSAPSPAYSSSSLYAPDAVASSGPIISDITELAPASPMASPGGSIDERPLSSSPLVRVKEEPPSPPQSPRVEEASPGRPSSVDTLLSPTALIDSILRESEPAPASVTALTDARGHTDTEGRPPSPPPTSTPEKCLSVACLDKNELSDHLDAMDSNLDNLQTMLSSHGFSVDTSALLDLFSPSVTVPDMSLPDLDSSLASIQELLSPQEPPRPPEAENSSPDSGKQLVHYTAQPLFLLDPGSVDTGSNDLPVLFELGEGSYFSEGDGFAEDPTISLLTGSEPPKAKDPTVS
In short: as §1

SPIC = target: T8, SPIC (Homo sapiens, UniProt Q8N5J4 1-248); details: protein: recombinant; tags: N-terminal GST; dsDNA, one strand shown
T8 sequence: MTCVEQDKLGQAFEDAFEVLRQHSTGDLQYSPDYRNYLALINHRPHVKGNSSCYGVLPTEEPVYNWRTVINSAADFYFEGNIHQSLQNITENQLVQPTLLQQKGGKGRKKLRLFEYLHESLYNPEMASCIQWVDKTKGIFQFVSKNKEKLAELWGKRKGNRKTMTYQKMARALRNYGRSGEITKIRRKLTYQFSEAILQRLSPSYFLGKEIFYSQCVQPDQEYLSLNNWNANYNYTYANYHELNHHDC
In short: as §1

ELF4 = ELF4 (Homo sapiens, UniProt Q99607 1-663); details: protein: recombinant; tags: N-terminal GST; dsDNA, one strand shown
Chain of ELF4 (Q99607 whole entry): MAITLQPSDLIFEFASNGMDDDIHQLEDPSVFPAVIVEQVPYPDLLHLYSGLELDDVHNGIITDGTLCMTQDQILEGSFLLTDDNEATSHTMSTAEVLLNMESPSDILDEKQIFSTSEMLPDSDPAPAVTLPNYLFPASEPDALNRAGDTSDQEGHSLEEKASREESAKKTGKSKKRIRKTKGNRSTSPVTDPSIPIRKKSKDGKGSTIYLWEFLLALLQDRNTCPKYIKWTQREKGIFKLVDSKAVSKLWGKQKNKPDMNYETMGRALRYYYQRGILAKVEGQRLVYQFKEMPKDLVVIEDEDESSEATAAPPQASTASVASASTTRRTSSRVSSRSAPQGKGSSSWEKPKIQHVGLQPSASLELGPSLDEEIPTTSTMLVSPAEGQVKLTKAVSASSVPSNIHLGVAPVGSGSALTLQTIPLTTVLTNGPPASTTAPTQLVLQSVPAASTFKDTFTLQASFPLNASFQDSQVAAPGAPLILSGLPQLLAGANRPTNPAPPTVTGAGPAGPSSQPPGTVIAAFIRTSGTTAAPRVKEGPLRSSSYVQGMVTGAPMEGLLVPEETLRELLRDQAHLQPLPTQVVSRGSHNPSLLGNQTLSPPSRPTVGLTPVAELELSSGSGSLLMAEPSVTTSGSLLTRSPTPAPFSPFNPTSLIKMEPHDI
In short: as §1

ELK4 = target: T9, ELK4 (Homo sapiens, UniProt P28324-2 1-405); details: protein: recombinant; tags: N-terminal GST; dsDNA, one strand shown
T9 sequence: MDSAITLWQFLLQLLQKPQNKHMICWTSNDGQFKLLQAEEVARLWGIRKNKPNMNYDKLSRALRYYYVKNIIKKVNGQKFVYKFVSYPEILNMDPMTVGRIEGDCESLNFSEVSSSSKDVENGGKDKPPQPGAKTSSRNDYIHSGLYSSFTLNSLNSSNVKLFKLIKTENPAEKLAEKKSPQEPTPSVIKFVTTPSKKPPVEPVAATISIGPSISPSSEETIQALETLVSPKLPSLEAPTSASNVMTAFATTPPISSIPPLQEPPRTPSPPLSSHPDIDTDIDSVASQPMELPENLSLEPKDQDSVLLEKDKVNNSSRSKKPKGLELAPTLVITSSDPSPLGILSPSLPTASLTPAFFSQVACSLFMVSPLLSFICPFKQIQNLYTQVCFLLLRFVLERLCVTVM
In short: as §1

ETV2 = target: T10, ETV2 (Homo sapiens, UniProt O00321 1-342); details: protein: recombinant; tags: N-terminal GST; dsDNA, one strand shown
T10 sequence: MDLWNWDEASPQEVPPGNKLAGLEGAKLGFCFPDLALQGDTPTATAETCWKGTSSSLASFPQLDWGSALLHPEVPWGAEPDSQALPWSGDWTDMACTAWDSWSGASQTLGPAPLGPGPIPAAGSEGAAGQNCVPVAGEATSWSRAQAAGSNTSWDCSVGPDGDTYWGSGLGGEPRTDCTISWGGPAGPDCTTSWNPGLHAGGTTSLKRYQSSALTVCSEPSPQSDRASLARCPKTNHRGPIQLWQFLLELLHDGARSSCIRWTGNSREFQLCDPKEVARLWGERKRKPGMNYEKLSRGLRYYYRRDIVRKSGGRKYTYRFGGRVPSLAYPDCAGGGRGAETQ
In short: as §1

ELF3 = target: T11, ELF3 (Homo sapiens, UniProt P78545 1-371); details: protein: recombinant; tags: N-terminal GST; dsDNA, one strand shown
T11 sequence: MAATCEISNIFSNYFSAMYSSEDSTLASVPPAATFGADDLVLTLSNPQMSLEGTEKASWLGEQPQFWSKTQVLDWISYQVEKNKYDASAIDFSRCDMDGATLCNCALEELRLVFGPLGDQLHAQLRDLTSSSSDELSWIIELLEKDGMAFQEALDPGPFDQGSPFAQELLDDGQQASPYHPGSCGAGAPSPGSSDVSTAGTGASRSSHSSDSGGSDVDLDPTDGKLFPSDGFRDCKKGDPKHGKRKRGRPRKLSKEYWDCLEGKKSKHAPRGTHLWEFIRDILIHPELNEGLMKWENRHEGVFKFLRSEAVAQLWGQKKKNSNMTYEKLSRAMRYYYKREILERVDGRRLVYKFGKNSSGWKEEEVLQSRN
In short: as §1

CRX = CRX (Homo sapiens, UniProt O43186 1-299); details: protein: recombinant; tags: N-terminal GST; dsDNA, one strand shown
Chain of CRX (O43186 whole entry): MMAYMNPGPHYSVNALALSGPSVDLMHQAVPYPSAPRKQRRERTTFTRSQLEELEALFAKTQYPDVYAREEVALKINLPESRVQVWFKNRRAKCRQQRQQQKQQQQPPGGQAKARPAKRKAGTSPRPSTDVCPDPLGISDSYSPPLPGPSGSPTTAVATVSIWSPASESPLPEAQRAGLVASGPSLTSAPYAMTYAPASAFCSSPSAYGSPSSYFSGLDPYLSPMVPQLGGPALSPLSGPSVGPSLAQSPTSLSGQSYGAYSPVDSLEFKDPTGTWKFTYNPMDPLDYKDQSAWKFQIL
In short: as §1

ETV1 = ETV1 (Homo sapiens, UniProt P50549 1-477); details: protein: recombinant; tags: N-terminal GST; dsDNA, one strand shown
Chain of ETV1 (P50549 whole entry): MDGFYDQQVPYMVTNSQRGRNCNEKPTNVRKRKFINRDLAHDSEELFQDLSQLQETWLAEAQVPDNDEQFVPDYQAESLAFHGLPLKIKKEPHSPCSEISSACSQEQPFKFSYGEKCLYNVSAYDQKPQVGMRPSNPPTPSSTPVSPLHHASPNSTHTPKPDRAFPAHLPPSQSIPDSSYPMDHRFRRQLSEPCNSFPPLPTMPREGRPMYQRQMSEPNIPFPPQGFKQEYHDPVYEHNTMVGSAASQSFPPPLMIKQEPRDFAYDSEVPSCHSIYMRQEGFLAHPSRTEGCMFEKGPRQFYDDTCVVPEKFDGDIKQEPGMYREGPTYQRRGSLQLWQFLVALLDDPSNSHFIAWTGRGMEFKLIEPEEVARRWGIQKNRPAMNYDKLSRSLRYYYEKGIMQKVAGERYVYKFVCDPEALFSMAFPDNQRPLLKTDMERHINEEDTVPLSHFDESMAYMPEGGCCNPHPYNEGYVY
In short: as §1

Sequence: TGACTT
- binding signal (FLI1): 1.38 fold enrichment (6-mer frequency, TF over GST control)
- binding signal (ELK1): 1.5 fold enrichment (6-mer frequency, TF over GST control)
- binding signal (GABPA): 1.38 fold enrichment (6-mer frequency, TF over GST control)
- binding signal (ERG): 1.53 fold enrichment (6-mer frequency, TF over GST control)
- binding signal (ELF1): 1.44 fold enrichment (6-mer frequency, TF over GST control)
- binding signal (EHF): 1.43 fold enrichment (6-mer frequency, TF over GST control)
- binding signal (SPI1): 1.68 fold enrichment (6-mer frequency, TF over GST control)
- binding signal (SPIB): 1.52 fold enrichment (6-mer frequency, TF over GST control)
- binding signal (ELK3): 1.27 fold enrichment (6-mer frequency, TF over GST control)
- binding signal (FEV): 1.59 fold enrichment (6-mer frequency, TF over GST control)
- binding signal (ETV5): 1.52 fold enrichment (6-mer frequency, TF over GST control)
- binding signal (HSF1): 1.15 fold enrichment (6-mer frequency, TF over GST control)
- binding signal (SPIC): 1.37 fold enrichment (6-mer frequency, TF over GST control)
- binding signal (ELF4): 1.45 fold enrichment (6-mer frequency, TF over GST control)
- binding signal (ELK4): 1.4 fold enrichment (6-mer frequency, TF over GST control)
- binding signal (ETV2): 1.44 fold enrichment (6-mer frequency, TF over GST control)
- binding signal (ELF3): 1.55 fold enrichment (6-mer frequency, TF over GST control)
- binding signal (CRX): 1.29 fold enrichment (6-mer frequency, TF over GST control)
- binding signal (ETV1): 1.47 fold enrichment (6-mer frequency, TF over GST control)
